# Inconclusive results are not listed. The source made the active and inactive calls. Calls follow the shape of the dose curve; as a rule, active = well fitted cell-killing curve with a large enough effect; inconclusive = small, poorly fitted or top-dose-only effect; inactive = flat fitted curve, though single readings scatter.
# Assay: Cell Viability - H-4-II-E (AID 543); also: nearly all actives have a fitted effect of over 35% in size
# Settings: H-4-II-E rat hepatoma viability; series mostly up to 92.2 µM; activity change, negative = cytotoxic: at the top concentration
# Description: NIH Chemical Genomics Center [NCGC]
# NIH Molecular Libraries Screening Centers Network [MLSCN]
# National Institutes of Environmental Health Sciences [NIEHS]
# National Toxicology Program [NTP]
# We have developed a 1536-well cell-based assay for quantitative high throughput screening (qHTS) against a number of cell lines to determine in vitro cytotoxicity of small molecules. This particular assay uses the H-4-II-E cell line which is derived from rat hepatoma.
# NCGC Assay Protocol Summary:
# The CellTiter-Glo luminescent cell viability assay (Promega) is a homogeneous method to measure the number of viable cells in culture. The end point readout of this assay is based on quantitation of intracellular ATP, an indicator of metabolic activity, using the luciferase reaction. Luciferase catalyzes the oxidation of beetle Luciferin to oxyluciferin and light in the presence of ATP. The luminescent signal is proportional to amount of ATP present.
# Using the CellTiter-Glo luminescent cell viability assay, the amount of cellular ATP was measured in the H-4-II-E cell line with complete culture medium following compound treatment for 40 hours. The assay was performed in opaque white Kalypsys 1536-well plates. In the screen, tamoxifen and doxorubicin were used as positive controls. Library compounds were measured for their ability to cause acute toxicity in the cell line, as reflected by a decrease in intracellular ATP levels, in a concentration-dependent manner. […] AC50 values were determined from concentration-response data modeled with the standard Hill equation.
# qHTS protocol fo CellTiter Glo H-4-II-E cellular assay
# [Step] [Parameter] [Value] [Description]
# 1. Reagent; 5 uL; 1500 H-4-II-E cells/well
# 2. Time; 5 hr; 37 °C incubation
# 4. Controls; 23 nL; Tamoxifen 0.34 uM to 100 uM & Doxorubicin 0.02 nM to 100 uM
# 5. Time; 40 hr; 37 °C incubation
# 6. Reagent; 5 uL; CellTiter Glo reagent
# 7. Time; 20 min; Room Temperature
# 8. Detection; Luminescence; Viewlux plate reader
# Keywords: cell viability, cytotoxicity, H-4-II-E cell line, luminescence, NTPHTS, NTPHTS_NCGC, NIEHS, EPA, DSSTox, MLSMR, MLSCN, NIH Roadmap, qHTS, NCGC
# % is scaled to controls: 0 for no effect and ±100 for the full control effect; potency is read from the fitted curve at half-maximal effect.
SMILES,Potency,"activity change, negative = cytotoxic"
Nc1c2ccccc2nc2ccccc12,15.8 µM (active),–
Nc1cccc2c(N)cccc12,–,-15% (inactive)
CC(C)C(C)(C)C(C)(C)C(C)(C)S,–,-10.7% (inactive)
Nc1ccc(O)cc1,39.8 µM (active),–
Oc1ccccc1,–,-3.68% (inactive)
c1ccc2occc2c1,–,-0.596% (inactive)
C1=CC2C3C=CC(C3)C2C1 (centres undefined),–,-3.92% (inactive)
Cc1cc(C(C)(C)C)c(O)c(C(C)(C)C)c1,–,4.46% (inactive)
CCCC(=O)c1cc(O)c(O)cc1O,–,-18.6% (inactive)
CCCCCCCCCCCCCCCC[n+]1ccccc1,3.98 µM (active),–
Brc1ccccc1-c1ccccc1,–,0.416% (inactive)
CC(C)(c1ccc(O)cc1)c1ccc(O)cc1,inactive,–
O=C(NO)c1ccccc1,–,-8.53% (inactive)
O=C(Oc1ccccc1)c1ccccc1O,–,3.89% (inactive)
CCCCC(CC)COC(=O)c1ccccc1C(=O)O (centres undefined),–,-2.49% (inactive)
COc1cc(C=O)ccc1O,–,-5.59% (inactive)
O=C(c1ccccc1)c1ccccc1,–,-2.48% (inactive)
OCc1c[nH]c2ccccc12,–,-3.58% (inactive)
Cc1ccc(O)cc1,–,-5.61% (inactive)

# From PubChem BioAssay (NCATS)
